# Experimental data as given in PubChem BioAssay (NCATS).
# Records with an inconclusive call do not appear. Values without a mark were called inactive. Active and inactive are the calls of the source. The call rests on the fitted dose curve; in most records, active means well fitted inhibition curve with a large enough effect; inconclusive means small, poorly fitted or top-dose-only effect; inactive means flat fitted curve, though single readings scatter.
# How the values were obtained:
# [1] = qHTS profiling for inhibitors of Plasmodium falciparum proliferation (AID 504749); further: nearly all actives have a fitted effect of over 60% in size;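 on activity, negative = inhibition: 0% = DMSO vehicle and full inhibition = artemisinin control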; details: P. falciparum in erythrocytes, SYBR Green DNA, 72 h
# In short: (§1)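 P. falciparum-infected erythrocytes (0.3% parasitemia, 2.5% hematocrit final) were exposed to compounds for 72 h at 37 C in 5% CO2, then lysed with SYBR Green buffer overnight at room temperature; parasite DNA fluorescence was normalized to artemisinin and DMSO controls.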
# 3D7 = assay: as above; details: P. falciparum in erythrocytes, SYBR Green DNA, 72 h; series mostly up to 28.7 µM
# In short: as §1
# 7G8 = assay: as above; details: P. falciparum in erythrocytes, SYBR Green DNA, 72 h; series mostly up to 28.7 µM
# In short: as §1
# [2] = at 28.7 µM (top of the series), parasite line A
# [3] = at 28.7 µM (top of the series), parasite line B
# [4] = at 12.8 µM (top of the series), parasite line A
# [5] = at 12.8 µM (top of the series), parasite line B
# Potency means the concentration at half of the fitted maximal effect.
smiles,measurement,setting,value
O=C(CS(=O)C(c1ccccc1)c1ccccc1)NO (stereo not given),"activity, negative = inhibition",[1]; [2],-13.7%
same,"activity, negative = inhibition",[1]; [3],0.0253%
same,Potency,3D7,inactive
same,Potency,7G8,inactive
COCC(C)N(C(=O)CCl)c1c(C)csc1C (stereo not given),"activity, negative = inhibition",[1]; [2],7.86%
same,"activity, negative = inhibition",[1]; [3],-2.46%
same,Potency,3D7,inactive
same,Potency,7G8,inactive
O=CC=O,"activity, negative = inhibition",[1]; [2],6.37%
same,"activity, negative = inhibition",[1]; [3],0.163%
same,Potency,3D7,inactive
same,Potency,7G8,inactive
CCC1(c2ccccc2)C(=O)NC(=O)N(C(=O)c2ccccc2)C1=O (stereo not given),"activity, negative = inhibition",[1]; [2],-16%
same,"activity, negative = inhibition",[1]; [3],9.27%
same,Potency,3D7,inactive
same,Potency,7G8,10 µM (active)
O=P(O)(O)C(Cl)(Cl)P(=O)(O)O,"activity, negative = inhibition",[1]; [2],6.37%
same,"activity, negative = inhibition",[1]; [3],14%
same,Potency,3D7,inactive
same,Potency,7G8,inactive
S=C(S)N1CCNCC1,"activity, negative = inhibition",[1]; [2],5.54%
same,"activity, negative = inhibition",[1]; [3],4.75%
same,Potency,3D7,inactive
same,Potency,7G8,inactive
ClC=C(Cl)Cl,"activity, negative = inhibition",[1]; [2],6.3%
same,"activity, negative = inhibition",[1]; [3],0.959%
same,Potency,3D7,inactive
same,Potency,7G8,inactive
O=c1[nH]cc(N(CCCl)CCCl)c(=O)[nH]1,"activity, negative = inhibition",[1]; [2],-0.577%
same,"activity, negative = inhibition",[1]; [3],-4.63%
same,Potency,3D7,inactive
same,Potency,7G8,inactive
CCCCNCC(O)c1ccc(O)cc1 (stereo not given),"activity, negative = inhibition",[1]; [2],-2.61%
same,"activity, negative = inhibition",[1]; [3],-2.79%
same,Potency,3D7,inactive
same,Potency,7G8,inactive
FC(F)OC(F)(F)C(F)Cl (stereo not given),"activity, negative = inhibition",[1]; [2],10.8%
same,"activity, negative = inhibition",[1]; [3],14%
same,Potency,3D7,inactive
same,Potency,7G8,inactive
COc1ccc(OC)c(C(O)C(C)N)c1 (stereo not given),"activity, negative = inhibition",[1]; [2],12.5%
same,"activity, negative = inhibition",[1]; [3],-2.03%
same,Potency,3D7,inactive
same,Potency,7G8,inactive
CC[N+](C)(CC)CCOC(=O)C(O)(c1ccccc1)c1ccccc1,"activity, negative = inhibition",[1]; [2],5.27%
same,"activity, negative = inhibition",[1]; [3],8.78%
same,Potency,3D7,inactive
same,Potency,7G8,inactive
CC(N)Cc1ccc(O)cc1 (stereo not given),"activity, negative = inhibition",[1]; [2],-0.875%
same,"activity, negative = inhibition",[1]; [3],1.76%
same,Potency,3D7,inactive
same,Potency,7G8,inactive
O=C(NCNC(=O)NC1C(=O)NC(=O)N1CO)NC1C(=O)NC(=O)N1CO (stereo not given),"activity, negative = inhibition",[1]; [2],15.1%
same,"activity, negative = inhibition",[1]; [3],8.84%
same,Potency,3D7,inactive
same,Potency,7G8,inactive
CCCC(C)C1(CC)C(=O)NC(=O)NC1=O (stereo not given),"activity, negative = inhibition",[1]; [2],2.58%
same,"activity, negative = inhibition",[1]; [3],0.184%
same,Potency,3D7,inactive
same,Potency,7G8,inactive
COC1=CC=C2[C@H]3Cc4ccc(OC)c5c4[C@@]2(CCN3C)[C@H]1O5,"activity, negative = inhibition",[1]; [4],-6.15%
same,"activity, negative = inhibition",[1]; [5],12.3%
same,Potency,3D7,inactive
same,Potency,7G8,inactive
CC(Cc1ccccc1)NC=O (stereo not given),"activity, negative = inhibition",[1]; [2],1.78%
same,"activity, negative = inhibition",[1]; [3],3.72%
same,Potency,3D7,inactive
same,Potency,7G8,inactive
C[CH2][Hg][S]c1ccccc1C(=O)O,Potency,[1]; parasite line A,2.82 µM (active)
same,Potency,[1]; parasite line B,3.16 µM (active)
same,Potency,3D7,1.78 µM (active)
same,Potency,7G8,1.12 µM (active)
CN1C2CCC1CC(OC(c1ccccc1)c1ccc(Cl)cc1)C2 (stereo not given),Potency,[1]; parasite line A,5.01 µM (active)
same,Potency,[1]; parasite line B,7.08 µM (active)
same,Potency,3D7,12.6 µM (active)
same,Potency,7G8,4.47 µM (active)
O=C1CCO1,"activity, negative = inhibition",[1]; [2],-3.97%
same,"activity, negative = inhibition",[1]; [3],-7.7%
same,Potency,3D7,inactive
same,Potency,7G8,inactive
C=CCN(C1=NCCN1)c1c(Cl)cccc1Cl,"activity, negative = inhibition",[1]; [2],11.1%
same,"activity, negative = inhibition",[1]; [3],1.37%
same,Potency,3D7,inactive
same,Potency,7G8,inactive
C[C@H]1CC[C@@H]2[C@@H](C)[C@H]3[C@H](C[C@H]4[C@@H]5CC=C6CC(O[C@@H]7O[C@H](CO)[C@H](O)[C@H](O[C@@H]8O[C@H](CO)[C@@H](O)[C@H](O)[C@H]8O)[C@H]7O[C@H]7O[C@@H](C)[C@H](O)[C@@H](O)[C@H]7O)CC[C@]6(C)[C@H]5CC[C@]34C)N2C1 (stereo not given in full),"activity, negative = inhibition",[1]; [2],-2.66%
same,"activity, negative = inhibition",[1]; [3],12%
same,Potency,3D7,inactive
same,Potency,7G8,inactive
O=C(OCCN1CCCCC1)C(O)(c1ccccc1)c1ccccc1,"activity, negative = inhibition",[1]; [2],8.26%
same,"activity, negative = inhibition",[1]; [3],-1.95%
same,Potency,3D7,inactive
same,Potency,7G8,inactive
COC([CH2][Hg])CNC(=O)c1ccccc1OCC(=O)O (stereo not given),"activity, negative = inhibition",[1]; [2],6.16%
same,"activity, negative = inhibition",[1]; [3],2.49%
same,Potency,3D7,inactive
same,Potency,7G8,inactive
CCON=O,"activity, negative = inhibition",[1]; [2],-4.19%
same,"activity, negative = inhibition",[1]; [3],0.895%
same,Potency,3D7,inactive
same,Potency,7G8,inactive
CCC1(c2ccccc2)C(=O)NC(=O)N(C)C1=O (stereo not given),"activity, negative = inhibition",[1]; [2],3.95%
same,"activity, negative = inhibition",[1]; [3],7.56%
same,Potency,3D7,inactive
same,Potency,7G8,8.91 µM (active)
COc1ccc2c(c1OC)C(=O)OC2C1c2cc3c(cc2CCN1C)OCO3 (stereo not given),"activity, negative = inhibition",[1]; [2],9.94%
same,"activity, negative = inhibition",[1]; [3],3.46%
same,Potency,3D7,inactive
same,Potency,7G8,inactive
CCOC(=O)c1ccccc1C(=O)OCC,"activity, negative = inhibition",[1]; [2],8.38%
same,"activity, negative = inhibition",[1]; [3],-4.32%
same,Potency,3D7,inactive
same,Potency,7G8,inactive
O=S(=O)(O)c1cc(O)ccc1O,"activity, negative = inhibition",[1]; [4],3.73%
same,"activity, negative = inhibition",[1]; [5],-1.7%
same,Potency,3D7,inactive
same,Potency,7G8,inactive
CCCCCl,"activity, negative = inhibition",[1]; [2],1.32%
same,"activity, negative = inhibition",[1]; [3],10.6%
same,Potency,3D7,inactive
same,Potency,7G8,inactive
O=C(CCl)c1ccc(Oc2ccc(C(=O)CCl)cc2)cc1,"activity, negative = inhibition",[1]; [2],5.66%
same,"activity, negative = inhibition",[1]; [3],2.87%
same,Potency,3D7,inactive
same,Potency,7G8,inactive
c1ccc(C2(N3CCCC3)CCCCC2)cc1,Potency,[1]; parasite line A,12.6 µM (active)
same,Potency,3D7,12.6 µM (active)
same,Potency,7G8,11.2 µM (active)
Oc1cccc[c]1[Hg][Cl],Potency,[1]; parasite line A,5.01 µM (active)
same,Potency,[1]; parasite line B,6.31 µM (active)
same,Potency,3D7,8.91 µM (active)
same,Potency,7G8,1.78 µM (active)
C=CCN=C=S,"activity, negative = inhibition",[1]; [2],-3.28%
same,"activity, negative = inhibition",[1]; [3],7.56%
same,Potency,3D7,inactive
same,Potency,7G8,inactive
